Activity calls are given as the source filed them. The rule behind the calls is not given here.
Assay: V-ATPase proton transport modulators in yeast, dose response, S. cerevisiae, pHLuorin, powder set 4 (AID 652071)
Conditions: S. cerevisiae pHLuorin cytosolic pH fluorescence; series mostly up to 100 µM; response change, sign ambiguous: at the top concentration

Response change, sign ambiguous, inactive:
O=C(Nc1ccccc1N1CCCCC1)c1cccc(Cl)n1 -40.8%, CC(=O)N1CCN(c2ccccc2NC(=O)c2ccc(CN(C)C)o2)CC1 -7.44%, CC(=O)N1CCN(c2ccccc2NC(=O)c2cc(C)ccn2)CC1 32.1%, CN1CCN(c2ccccc2NC(=O)c2cccc(C(=O)N(C)C)c2)CC1 5.41%, CC(=O)N1CCN(c2ccccc2NC(=O)c2cc(Cl)ccn2)CC1 5.48%, CN(C)Cc1ccc(C(=O)Nc2ccccc2N2CCCCC2)o1 -16.9%, O=C(Nc1ccccc1N1CCCCC1)c1ccc(C(F)(F)F)o1 -23.6%, CC(=O)N1CCN(c2ccccc2NC(=O)c2cccc(CC#N)c2)CC1 -0.81%, O=C(c1ccc(Cl)o1)N1CCN(c2nc3ccc(F)cc3s2)CC1 -3.92%, CN1CCN(c2ccccc2NC(=O)c2cccc(S(=O)(=O)N(C)C)c2)CC1 14.1%, Cc1ccc(C(=O)Nc2ccccc2N2CCCCC2)o1 -65.7%, CC(=O)N1CCN(c2ccccc2NC(=O)c2cccc(S(=O)(=O)N(C)C)c2)CC1 8.75%, Cc1cncc(C(=O)Nc2ccccc2N2CCCCC2)n1 -56.8%, CC(=O)N1CCN(c2ccccc2NC(=O)c2cccc(S(C)(=O)=O)c2)CC1 20.5%, CN1CCN(c2ccccc2NC(=O)c2ccc(C(F)(F)F)o2)CC1 -7.3%, CN1CCN(c2ccccc2NC(=O)c2cc(C#N)ccn2)CC1 11.9%, O=C(Nc1ccccc1N1CCCCC1)c1cncc(Cl)n1 -28.4%, CC(=O)N1CCN(c2ccccc2NC(=O)c2ccc(C(N)=O)o2)CC1 0%, Cc1cccc(C(=O)Nc2ccccc2N2CCCCC2)n1 -33.3%, CN1CCN(c2ccccc2NC(=O)c2occc2-c2ccccc2)CC1 0.05%, O=C(Nc1ccccc1N1CCCCC1)c1cc(C(F)(F)F)ccn1 2.55%, CC(=O)N1CCN(c2ccccc2NC(=O)c2cccc(Cl)n2)CC1 16.4%, CN1CCN(c2ccccc2NC(=O)c2cc(C(F)(F)F)ccn2)CC1 -25.1%, CC(=O)N1CCN(c2ccccc2NC(=O)c2cncc(N)n2)CC1 13.1%, O=C(Nc1ccccc1N1CCCCC1)c1ccc(Cl)o1 -19.9%, COCc1cccc(C(=O)Nc2ccccc2N2CCN(C(C)=O)CC2)c1 14%, CN1CCN(c2ccccc2NC(=O)c2ccc(Br)o2)CC1 2.63%, Cc1cncc(C(=O)Nc2ccccc2N2CCN(C)CC2)n1 -10.2%, COCc1cccc(C(=O)Nc2ccccc2N2CCCCC2)c1 -22.1%, O=C(Nc1ccccc1N1CCCCC1)c1occc1-c1ccccc1 -82.7%, Cc1ccc(C(=O)Nc2ccccc2N2CCN(C)CC2)o1 -17.8%, CN1CCN(c2ccccc2NC(=O)c2ccc(C(C)(C)C)o2)CC1 -20.7%, Cc1cccc(C(=O)Nc2ccccc2N2CCN(C)CC2)n1 -22.4%, COCc1ccc(C(=O)Nc2ccccc2N2CCN(C(C)=O)CC2)o1 -4.67%, CN1CCN(c2ccccc2NC(=O)c2ccc(C(N)=O)o2)CC1 -14.2%
